Laboratory results: PubChem BioAssay AID651814 (National Center for Advancing Translational Sciences (NCATS), 2012)
Among all 2,100 compounds or so, about 590 (28%) were called active. Roughly 42% stayed inconclusive and do not appear here. Calls come from the whole dose curve; as a rule, active = well fitted inhibition curve with a large enough effect; inconclusive = small, poorly fitted or top-dose-only effect; inactive = flat fitted curve, though single readings scatter. The list shows a part of the results.

What follows are molecules tested against DNA dC->dU-editing enzyme APOBEC-3F (Homo sapiens) (UniProt Q8IUX4) (assay: qHTS for inhibitors of Vif-A3F interactions: Cherry picks). Conditions: HeLa A3F-eYFP + Vif (tagged APOBEC3F with the HIV-1 protein that degrades it), eYFP fluorescence, 24 h.
Chain of DNA dC->dU-editing enzyme APOBEC-3F (Homo sapiens) (Q8IUX4 whole entry, looked up): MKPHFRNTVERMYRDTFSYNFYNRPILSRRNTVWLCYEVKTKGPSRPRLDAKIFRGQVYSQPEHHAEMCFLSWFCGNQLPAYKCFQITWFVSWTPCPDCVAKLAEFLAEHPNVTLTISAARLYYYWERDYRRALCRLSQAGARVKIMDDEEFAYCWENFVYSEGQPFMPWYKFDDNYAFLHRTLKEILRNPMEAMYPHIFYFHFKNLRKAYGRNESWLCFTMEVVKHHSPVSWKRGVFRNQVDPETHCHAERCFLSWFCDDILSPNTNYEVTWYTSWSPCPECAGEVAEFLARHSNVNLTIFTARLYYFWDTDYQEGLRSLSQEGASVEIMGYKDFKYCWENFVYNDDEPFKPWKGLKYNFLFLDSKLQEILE
Procedure, shortened: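 Read-out: yellow fluorescence (ex 488 nm, em 500-530 nm) by laser-scanning cytometer after 24 h compound exposure, several concentrations, at 37 deg C. Cells: HeLa line stably co-expressing Vif and C-terminally eYFP-tagged A3F; MG132 served as positive control.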
Note: nearly all actives have a fitted effect of over 70% in size.
Potency is the fitted concentration of half-maximal effect.
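Throughout, for Max response: % of control where 0% means no effect; active compounds raise eYFP fluorescence by blocking Vif-driven A3F loss.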

Max response, inactive:
Cc1cccc(C(=O)NC(=S)N2CCc3ccccc3C2)c1 0.715%
C[N+](C)(C)CCC(=O)N1C/C(=C/c2ccccc2)C(=O)/C(=C\c2ccccc2)C1 -12.6%
CCOC(=O)c1csc(NC(=O)c2cc(-c3ccccn3)nc3ccccc23)n1 -1.96%
CS(=O)(=O)Nc1cccc(C2=NN(S(C)(=O)=O)C(c3ccc4c(c3)OCO4)C2)c1 (stereo not drawn) -28.5%
O=C1/C(=C/c2ccc(O)cc2)SC(=S)N1Cc1cccnc1 -10.2%
COC(=O)C1C2CC3c4[nH]c5cc(OC)ccc5c4CCN3CC2CC(OC2CCCCO2)C1OC (stereo not drawn) -12.1%
COC(=O)c1[nH]c2c(c1C(=O)OC)CCc1ccccc1-2 -7.85%
Cc1c(=O)n(OCc2ccc(Cl)cc2)c2ccccc2[n+]1[O-] -8.69%
CC1(C(=O)Nc2ccc3c(c2)OCO3)Cc2c(-c3ccccc3)ccnc2O1 (stereo not drawn) -25.3%
COc1ccc2oc(-c3ccccc3[N+](=O)[O-])cc(=O)c2c1 -28%
CC(C)CCNC(=O)c1ccc2c(c1)NC(=O)C(CS(=O)(=O)Cc1cccc(Br)c1)N2 (stereo not drawn) 0.102%
COc1ccc(-c2csc(-c3ccc(O)cc3)n2)cc1 -24.3%
O=S(=O)(Nc1nc2ccccc2nc1N1CCN(c2ccccc2)CC1)c1ccc(F)cc1 -24.2%
O=C1/C(=C\c2ccc(O)c(O)c2)SC(=S)N1Cc1ccccc1 -22.4%
Cc1ccc(NC(=O)C2CCN(S(=O)(=O)c3ccc(Cl)c(C(F)(F)F)c3)CC2)nc1 1.5%
O=C(CN1c2cccc3cccc(c23)S1(=O)=O)Nc1ccc(S(=O)(=O)N2CCOCC2)cc1 -0.998%
CCOc1ccc(-c2cc(C(=O)N/N=C(\C)c3cccnc3)c3ccccc3n2)cc1 -8.69%
Cc1ccc(NC(=O)c2ccc([N+](=O)[O-])s2)cc1S(=O)(=O)N1CCOCC1 -11.7%
CN1CCN(c2nc3ccccc3nc2NS(=O)(=O)c2ccc(Br)cc2)CC1 -2.09%
N#C/C(=C/c1ccc(N2CCCCCC2)o1)c1cccc(F)c1 -26.2%
Cc1ccc(N2C(=O)[C@@H]3[C@H](C2=O)[C@H]2C=C(C(=O)c4ccccc4)C=CN2[C@@H]3C(=O)c2ccc(Cl)cc2)cc1 -5.61%
Cc1ccc(NC(=S)N=Nc2c(O)n(C)c3ccc(S(=O)(=O)N4CCOCC4)cc23)cc1 3.82%
COc1cc(C(=O)NCCOc2cc(C)cc(C)c2)c(Br)c(OC)c1OC -22.9%
Cc1ccc(C(=O)CCC(=O)OCC(=O)Nc2ccccc2SCC#N)cc1 -8.08%
Cc1ccc(-c2cc(C(=O)N/N=C/C(Br)=C/c3ccccc3)n[nH]2)o1 -23.7%
C=CCN1C(=O)c2ccc(C(=O)N(CC(C)C)c3c(N)n(CCCC)c(=O)[nH]c3=O)cc2C1=O 4.71%
COc1ccc(C(=O)NC2CCCc3ccccc32)cc1[N+](=O)[O-] (stereo not drawn) -23.5%
CCOc1ncccc1C(=O)NCc1ccc(OC)cc1 -24.5%
Cc1cc(-n2c(SCC(=O)Nc3ccc(Br)cc3)nc3n[nH]c(C)c3c2=N)ccc1Cl -24.1%
N#Cc1ccccc1NC(=O)CSc1nc(-c2ccccc2)cc(C(F)(F)F)c1C#N -28.7%
Cc1ccc(-c2nc(SCCOc3ccccc3C)n3[nH]c(=O)cc3n2)cc1 1.28%
CCOc1ccccc1C1CC(c2cccs2)=NN1S(C)(=O)=O (stereo not drawn) -22.3%
Cc1ccc(C(=O)O)cc1Nc1nc2ccccc2n2nnnc12 -4.15%
CCOC(=O)c1ccc(Nc2nc3ccccc3nc2NS(=O)(=O)c2ccc(Cl)cc2)cc1 -8.48%
CCC(C)Sc1cc(-c2nc3ccccn3c2NC2CCCCC2)ccc1OC (stereo not drawn) -11.6%
C/C(=N\NC(=O)C(C)n1nc(C)c([N+](=O)[O-])c1C)c1ccccc1O (stereo not drawn) 0.94%
O=C(Cc1cc2ccccc2o1)NCc1ccc(F)cc1 -14%
O=C(Nc1nc2ccccc2s1)c1ccc([N+](=O)[O-])o1 -26.2%
COc1cc(/C=C2\C(=N)N3N=C(S(C)(=O)=O)SC3=NC2=O)ccc1OC(=O)c1ccco1 3.53%
O=[N+]([O-])c1cc(O)c2ncccc2c1 -7.28%
O=C(Nc1nc(NC(=O)c2ccco2)n(-c2ccccc2)n1)c1ccccc1 -10.5%
COc1cc(C2C(C#N)=C(N)Oc3cc(O)ccc32)cc2c1OCO2 (stereo not drawn) -28.2%
COC(=O)c1sc(-c2cccs2)cc1NC(=O)/C=C/C(=O)O -22.3%
Cn1c(=S)c2[nH]c(SCCN3CCCC3)nc2n(C)c1=O 0.53%
NC(=S)N/N=C/c1cccc(O)c1O -21%
COc1ccc(C(=O)c2cc([N+](=O)[O-])ccc2N2CCCC2)cc1 -19.8%
NC(=O)C1CCN(c2nc3ccccc3nc2NS(=O)(=O)c2ccc(Br)cc2)CC1 -0.959%
CCC(=Nc1ccccc1O)C1=C(O)CC(c2ccccc2)CC1=O (stereo not drawn) -8%
O=C(Nc1nc(-c2ccccn2)cs1)C1CCCC1 -4.77%
O=C(O)c1ccccc1/C=N/Nc1ccc(S(=O)(=O)N2CCOCC2)cc1[N+](=O)[O-] -0.875%
O=C(NC(=S)Nc1c(Cl)cc(Cl)cc1Cl)c1ccccc1 -0.292%
COc1ccc2nc3sc(C(=O)Nc4cc(Cl)c(OC)cc4OC)cc3cc2c1 -28.2%

Potency, active:
COc1ccc(C(=O)C[n+]2cc(Br)cc3ccccc32)cc1 8.2 µM
N#Cc1c(-c2ccccc2F)cc(C2CC2)nc1SCC(=O)c1cccs1 17.7 µM
CCOC(=O)Nc1cc2c(c(N)n1)N=C(c1ccccc1)CN2 0.0259 µM
CC(=O)Nc1sc(/C(C#N)=C/c2ccc(Cl)c(Cl)c2)nc1-c1ccc(C)cc1 2.59 µM
CCCN1C(=O)/C(=C/C=C2\N(CC)c3ccccc3C2(C)C)SC1=S 1.77 µM
COc1cc(N2CCCC2)c(OC)cc1/C=C(/C#N)c1ccc(F)cc1 20.6 µM
CCOC(=O)c1ccc(/C=C2/C=C(c3ccccc3)N(c3ccc(Cl)c(C(=O)O)c3)C2=O)cc1 20.6 µM
COc1ccc(N=Cc2sc(O)c3ccccc23)cc1 8.86 µM
COc1ccc2c(C)cc(SCC#N)nc2c1 20.6 µM
CCN1CCc2nc3sc(C(=O)c4ccccc4)c(N)c3cc2C1 16.4 µM
N#C/C(=C/c1ccc(N2CCCCC2)o1)c1cccc(F)c1 5.17 µM
CC[n+]1ccc(/C=C/c2c[nH]c3ccccc23)cc1 9.2 µM
O=c1oc2cc(O)ccc2cc1-c1nc(-c2ccc(Cl)c(Cl)c2)cs1 0.651 µM
O=C(NCC1CCCO1)c1nn2c(C(F)(F)F)cc(-c3cc(Br)cs3)nc2c1Br (stereo not drawn) 11.6 µM
CN1/C(=C\C=C(/C#N)C(=O)Nc2ccccc2F)C(C)(C)c2ccccc21 20.6 µM
CCCN1CCc2c(sc(NC(=O)c3ccc(S(=O)(=O)N(C)c4ccccc4)cc3)c2C(=O)NC)C1 23.1 µM
O=[N+]([O-])c1ccc(/C=C/C2=NN(c3ccccc3)C(c3ccco3)C2)o1 (stereo not drawn) 2.59 µM
CCN(CC)c1ccc2cc(-c3nnc(-c4ccccc4)o3)c(=O)oc2c1 0.0994 µM
Cc1cc2ccccn2c1C(=O)c1ccc([N+](=O)[O-])o1 11.6 µM
COc1ccc(C(=O)Nc2cccc(/C=C/c3nc4ccccc4c(=O)[nH]3)c2)cc1 12.5 µM
CN1/C(=C/C=C(C#N)C#N)C(C)(C)c2ccccc21 18.4 µM
CN(C)c1ccc(/C=C2\C(=N)N3N=C(CC(=O)N4CCCCC4)SC3=NC2=O)cc1 16.4 µM
COc1ccc2nc3ccccc3nc2c1NC(=O)c1ccc(Br)cc1 18.4 µM
N#CCSc1ccccc1NC(=O)CN1C(=O)C2CC=CCC2C1=O (stereo not drawn) 14 µM
COc1cc2c(cc1OC)C1=CC(=O)C(=O)N1C(C)(C)C2 14 µM
CC(C)N1CCc2c(sc(NC(=O)c3cc4cc([N+](=O)[O-])ccc4s3)c2C(N)=O)C1 20.6 µM
O=C(Cn1ncc(Cl)c(Cl)c1=O)NCC1CCCCC1 15.8 µM
Cc1cc(/C=C/c2ccnc3ccccc23)ccc1N 14.6 µM
O=C(Nc1ccc([N+](=O)[O-])cc1)C(Cc1ccccc1)N1C(=O)c2cccc3cccc(c23)C1=O (stereo not drawn) 12.5 µM
N#Cc1c(C(F)(F)F)cc(-c2ccco2)nc1SCc1ccccn1 10.3 µM
COc1ccccc1OCC(=O)NNC(=O)Nc1ccc(Cl)cc1 14 µM
CCN(Cc1ccccc1)c1ccc(/C=C/c2nccc3ccccc23)cc1 20.6 µM
COc1cc(OC)c(/C=C/c2ccc3ccccc3[n+]2C)c(OC)c1 5.17 µM
CS(=O)(=O)N1N=C(c2ccccc2)CC1c1ccc2c(c1)OCO2 (stereo not drawn) 14 µM
N#C/C(=C/c1cccs1)c1ccccn1 17.7 µM
Cc1c2ccccc2nc2c(F)c(NC(C)C)c(F)c(F)c12 6.51 µM
Cc1ccc2nc(/C(C#N)=C\c3ccc([N+](=O)[O-])o3)[nH]c2c1 3.26 µM
Fc1ccc2nc3[nH]c4ccccc4c3nc2c1 0.994 µM
COc1ccc2c(Cl)c(C(=O)N/N=C3\CCCC(=O)C3)sc2c1 14 µM
COc1cc(-c2noc(C)c2/C=C/c2ccc(OC(C)=O)cc2)cc(OC)c1OC 0.627 µM
Cc1ccc(CNC(=O)c2cccc3c2C(=O)c2ccc(N4CCC(C)CC4)cc2S3(=O)=O)cc1 16.4 µM
